# Menin-MLL FL inh: displaces fluorescein MLL peptide from human menin; Fluorescence polarization, fluorescein-MLL peptide displacement from menin; FP activity change, % at 61.4 µM; 290,000 tested, under 10 active; active means well fitted curve in the direction sought with a large enough effect in the polarisation, not every such curve was filed as active; inconclusive means small, poorly fitted or top-dose-only effect, or effect the other way, or a change in a side signal; inactive means no such curve, though single readings can be large or run the other way; the % refers to the polarisation
# Six1-Eya2 blk: Six1/Eya2 interaction inhibition; Q15475+O00167; AlphaScreen GST-Six1/His-Eya2 binding, biochemical; active compounds read low; activity change, % (concentration not given with the values); 360,000 compounds, 0.56% hits; AID 651725
#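 Six1/Eya2 binding was read as AlphaScreen signal after compounds were pinned into GST-Six1 plus His-tagged Eya2 (5X stock 250/500 nM) in pH 8.0 Tris/NaCl/TCEP buffer, beads added, then incubated 1 h, 37 C, dark.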
# CtBP-E1A inh: inhibitors of CtBP/E1A interaction. AlphaScreen GST-E1A/His-CtBP binding, 1536-well; active compounds read low. activity change, % (no concentration beside the values). 340,000 compounds, 0.49% hits. AID 651724
#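 In 5 uL wells, 23 nL compound meets equimolar GST-E1A and His-CtBP (5X stock 125 nM each) for 2 h, 37 °C. Beads (5X, 50 ug/mL) then 1 h, 37 °C, dark.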
# Menin MLL FP TR: menin-MLL binding inhibition, Texas Red mutant peptide. O00255. Menin + Texas Red MLL mutant peptide, fluorescence polarization. AID 1768. 270,000 compounds, 0.23% hits. Potency, µM (highest dose often 61.6 µM), hits mostly inhibitors; active means well fitted inhibition curve with a large enough effect in the polarisation, with a control signal flat, not every such curve was filed as active; inconclusive means small, poorly fitted or top-dose-only effect, or effect the other way, or a change in a side signal; inactive means no such curve, though single readings can be large or run the other way; the % refers to the polarisation
# Target sequence (O00255 whole entry, looked up): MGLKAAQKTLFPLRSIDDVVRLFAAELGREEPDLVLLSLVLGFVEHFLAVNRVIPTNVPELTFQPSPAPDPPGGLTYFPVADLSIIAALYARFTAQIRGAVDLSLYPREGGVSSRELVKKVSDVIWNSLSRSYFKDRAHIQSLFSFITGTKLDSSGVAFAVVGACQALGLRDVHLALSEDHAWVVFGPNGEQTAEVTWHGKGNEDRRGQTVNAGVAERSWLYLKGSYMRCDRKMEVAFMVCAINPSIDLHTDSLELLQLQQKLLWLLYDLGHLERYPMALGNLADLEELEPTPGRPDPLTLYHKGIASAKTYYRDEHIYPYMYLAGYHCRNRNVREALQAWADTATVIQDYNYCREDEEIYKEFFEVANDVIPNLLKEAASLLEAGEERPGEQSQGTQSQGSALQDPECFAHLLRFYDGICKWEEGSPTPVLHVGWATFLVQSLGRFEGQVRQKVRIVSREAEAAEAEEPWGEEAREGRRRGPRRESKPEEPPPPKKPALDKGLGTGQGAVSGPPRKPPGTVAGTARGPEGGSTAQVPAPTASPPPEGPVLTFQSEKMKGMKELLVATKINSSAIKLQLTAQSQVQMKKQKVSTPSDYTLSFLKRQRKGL
# CXXC DNA block: blocks binding of human MLL CXXC domain to DNA. Potency, µM (series often up to 115 µM), most hits filed as inhibitors. MLL-CXXC / FITC-HOXA9 DNA fluorescence polarization. 290,000 compounds, 0.037% hits. AID 2662. Q03164; active means well fitted inhibition curve with a large enough effect in the polarisation, with a control signal flat, not every such curve was filed as active; inconclusive means small, poorly fitted or top-dose-only effect, or effect the other way, or a change in a side signal; inactive means no such curve, though single readings can be large or run the other way; the % refers to the polarisation
#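 Steps: dispense CXXC domain solution (7 uM) → pin compounds or unlabeled HOX-A9 DNA control → 5 min ambient → add FLSN-HOX-A9 solution (50 nM) → spin → 30 min ambient → fluorescence polarization. Tris pH 7.5/NaCl/DTT/BSA buffer.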
# GLS inhibitor: inhibitors of human glutaminase (GLS); GLS enzymatic activity, qHTS titration; 410,000 compounds, 0.21% hits; O94925; AID 624170; Potency, µM (series often up to 45.5 µM), most hits filed as inhibitors; active means well fitted inhibition curve with a large enough effect; inconclusive means small, poorly fitted or top-dose-only effect, or another doubt; inactive means no such curve, though single readings can be large or run the other way
#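 hKGA in 45 mM KH2PO4 pH 8.2, 0.02% Tween-20 with pin-transferred compounds; 1 mM L-glutamine (stock) plus glutamate oxidase/HRP/Amplex Red coupling added. Fluorescence read initially and after 30 min at RT.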
# Numbers stand for hits; 0 = inactive; ? = inconclusive; - = not tested or not shown. Shown are actives, neighbours in structure and some others; about 0.83% of the full set was active somewhere. Unless noted, no stated cut-off is given here; in the data, active means activity change below about -65%; inconclusive means mostly about -30% to -63%; inactive means weaker than that.
SMILES,Menin-MLL FL inh,Six1-Eya2 blk,CtBP-E1A inh,Menin MLL FP TR,CXXC DNA block,GLS inhibitor
CCCNC(=O)CCNS(=O)(=O)c1ccc2c(c1)c(=O)n(C)c(=O)n2C,-,-,-,-,-,0
C(=N\Nc1nn[nH]n1)/c1ccccc1,0,0,0,0,0,0
CC(c1ccccn1)N(CCN(C)C)C(=S)Nc1cccc(F)c1 (centres undefined),0,?,?,0,0,0
NCC(=O)N[C@@H](CCCN=C(N)N)C(=O)NCC(=O)N[C@@H](CC(=O)O)C(=O)N[C@@H](CC(N)=O)C(=O)N1CC[C@@H](C(=O)O)C1,0,-,-,0,-,-
CC(=O)Nc1cccc(NC(=O)CSc2nccn2C2CCCC2)c1,-,-,-,-,-,0
COc1cc(/C=C/C(=O)OCC(=O)N2CCCc3ccccc32)ccc1O,-,0,0,-,-,10µM
CCOc1ccc2c(ccc(/C=C/c3cc(C)c4cccnc4c3O)[n+]2C)c1,-,-90,-94,-,-,0
O=C1C2C3c4ccccc4C(c4ccccc43)C2C(=O)N1c1nc(-c2ccccc2)cs1 (centres undefined),0,0,0,11.2µM,0,0
CCOc1ccc(C2CC(=O)Nc3c2c(=O)nc(SCc2ccccc2C)n3C)cc1OC (centres undefined),-,-,-,-,-,0
Cc1nnc(N/N=C/c2c(Cl)cccc2Cl)n1N,0,0,0,0,0,0
CC/C(O)=N/S(=O)(=O)c1ccc(-c2c(-c3ccccc3)noc2C)cc1,-,-,-,-,-,0
O=C(Oc1ccccc1)N1CCC2(CCCN(c3ncccn3)C2)CC1,0,-,-,0,-,-
CC(C)(C)c1csc(NC(=O)c2ccccc2O)n1,0,0,0,0,0,0
CCn1c(=O)cc(SCC(=O)N2CCN(c3cc(C)ccc3C)CC2)c2ccccc21,-,-,-,-,-,0
Nc1c(S(=O)(=O)c2cccs2)c2nc3ccccc3nc2n1/N=C/c1cccc(O)c1,0,-87.5,-92.5,?,0,0
O=C(Cc1ccc(Cl)cc1)Nc1ccc(NC(=O)c2ccccc2)cc1,0,0,0,10µM,0,0
COc1ccc2[nH]c3c(N4CCN(Cc5ccc6c(c5)OCO6)CC4)ncnc3c2c1,0,-65,?,0,0,0
O=C(O)c1cc(N=Nc2c(O)ccc3ccccc23)cc(C(=O)O)c1,0,0,0,?,0,0
COc1cc2ccnc(C=NO)c2cc1OC,-,-85.9,0,-,-,0
COc1cc(Br)c(C[N+]2(CCOCCC3CCC4CC3C4(C)C)CCOCC2)cc1OC (centres undefined),-,-,-,-,-,0
CC(=O)Nc1ccc(NCc2cccs2)cc1,0,0,0,0,0,0
Cc1ccc(C(=O)N/C(=C\c2ccco2)C(=O)NCCCn2ccnc2)cc1,0,-77,0,0,0,0
O=C(Cn1c(=O)n(Cc2ccc(F)cc2)c(=O)c2sc3ccccc3c21)Nc1ccc(F)cc1F,-,-,-,-,-,0
CC(=O)Nc1ccc(S(=O)(=O)N2C3CCCC2CC(NC(=O)C2CCCCC2)C3)cc1 (centres undefined),0,-67,0,0,0,0
[O-][n+]1ccccc1SSc1cccc[n+]1[O-],0,-,-,0,0,0
SMILES,Menin-MLL FL inh,Six1-Eya2 blk,CtBP-E1A inh,Menin MLL FP TR,CXXC DNA block,GLS inhibitor
NC(N)=N/N=C/c1cc([N+](=O)[O-])ccc1O,0,0,0,0,0,0
Cc1cc(=O)n(C(C)C(=O)N2CCCc3ccccc32)c2c1c(C)nn2-c1ccccc1 (centres undefined),-,-,-,-,-,0
O=C(/C=C/c1ccco1)Oc1ccc(C(=S)N2CCOCC2)cc1,0,-89,-93,0,0,0
CCOC(=O)C1=C(C)N=c2s/c(=C/c3cccc([N+](=O)[O-])c3O)c(=O)n2C1c1cc(OC)c(OC)c(OC)c1 (centres undefined),?,-70,-80,?,0,0
O=C(CN1CC(=O)Oc2ccccc21)OCC(=O)c1ccc(Br)cc1,-,-91,-87,-,-,0
CCOC(=O)c1oc2ccc(S(=O)(=O)n3nc(-c4ccc(Br)cc4)cc3N)cc2c1C,-,-,-,-,-,0
O=C1CCCC(O)=C1N=Nc1ccc(C(=O)O)cc1,0,?,0,-,0,11.2µM
CSC1=NC=C(C#N)C2=NC(c3c(Cl)cccc3Cl)NN12 (centres undefined),-,0,0,-,-,11µM
O=C(c1ccc2c(c1)OCO2)c1cn(Cc2ccc(Cl)cc2)c2ccc(F)cc2c1=O,-,-,-,-,-,0
COc1ccc(C(=O)N/N=C/c2cc(Br)ccc2O)cc1OC,0,-67.7,-91.0,-,0,0
O=Nc1c(-c2c(O)[nH]c3cc(Br)ccc23)[nH]c2ccccc12,0,-71.0,?,?,?,0
COc1cc(/C=C/C(=O)C2C(=O)C=C(C)OC2=O)cc(OC)c1O (centres undefined),?,0,0,0,0,0
C=CCc1c(C)nc(C)nc1N/N=C/c1ccc([N+](=O)[O-])cc1,0,0,0,0,0,0
O=C1Cc2cccc(=O)c(O)c2C(=O)O1,-,?,0,-,-,4µM
COc1ccc(/C=C\C(=O)NCC(=O)N/N=C/c2ccc(O)cc2O)cc1,0,-88,0,-,0,0
CCCCc1cc2c(=O)c(C(=O)OC)c[nH]c2cc1OCc1ccccc1,-,-,-,-,-,0
CN(C)c1cc2c(c(N(C)C)c1)C(=O)c1ccccc1C2=O,0,-80.9,-80.8,?,0,0

# Bioassay records: PubChem, National Center for Advancing Translational Sciences (NCATS)
